Data published in PubChem BioAssay.
Values without a mark were called inactive. Calls of active or inactive are those of the source. Unless noted, no stated cut-off is given here; in the data, active means inhibition above about 44%; inactive means the rest.

How the values were obtained:
[1] = StAR promoter reporter inhibitors, counter-screen for LRH-1 inverse agonist project, cell-based, luminescence, high throughput (AID 651611; in the data active means inhibition above about 28%); conditions: StAR promoter luciferase reporter counterscreen, at 3.6 µM, active compounds read high
[2] = target: Nuclear receptor subfamily 5 group A member 2 (Homo sapiens) (UniProt O00482); test: LRH-1 (NR5A2) inverse agonists, retest, confirmation, cell-based, luminescence (AID 651613; in the data active means inhibition above about 42%;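 further: HEK293T cells co-transfected with LRH-1 and StAR promoter luciferase reporter; 0% = vehicle wells and 100% = parental cells lacking receptor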); conditions: cell-based LRH-1 luciferase reporter, inverse agonism; at 3.6 µM; active compounds read high
[3] = target: Steroidogenic factor 1 (Homo sapiens) (UniProt Q13285); test: SF1 (NR5A1) inverse agonists, counter-screen for LRH-1 inverse agonist project, cell-based, luminescence, high throughput (AID 651614); conditions: cell-based SF1 luciferase reporter, at 3.6 µM, active compounds read high;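 further: cells cotransfected with StAR promoter reporter and SF1 expression vector; 0% = vehicle on cells with receptor and 100% = vehicle on cells lacking receptor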
[4] = VP16 transactivation reporter inhibitors, counter-screen for LRH-1 inverse agonist project, cell-based, luminescence, high throughput (AID 651615; in the data active means inhibition above about 33%); conditions: Gal4-VP16 luciferase reporter cells, at 3.6 µM, active compounds read high

Chain of Nuclear receptor subfamily 5 group A member 2 (Homo sapiens) (O00482 whole entry, looked up): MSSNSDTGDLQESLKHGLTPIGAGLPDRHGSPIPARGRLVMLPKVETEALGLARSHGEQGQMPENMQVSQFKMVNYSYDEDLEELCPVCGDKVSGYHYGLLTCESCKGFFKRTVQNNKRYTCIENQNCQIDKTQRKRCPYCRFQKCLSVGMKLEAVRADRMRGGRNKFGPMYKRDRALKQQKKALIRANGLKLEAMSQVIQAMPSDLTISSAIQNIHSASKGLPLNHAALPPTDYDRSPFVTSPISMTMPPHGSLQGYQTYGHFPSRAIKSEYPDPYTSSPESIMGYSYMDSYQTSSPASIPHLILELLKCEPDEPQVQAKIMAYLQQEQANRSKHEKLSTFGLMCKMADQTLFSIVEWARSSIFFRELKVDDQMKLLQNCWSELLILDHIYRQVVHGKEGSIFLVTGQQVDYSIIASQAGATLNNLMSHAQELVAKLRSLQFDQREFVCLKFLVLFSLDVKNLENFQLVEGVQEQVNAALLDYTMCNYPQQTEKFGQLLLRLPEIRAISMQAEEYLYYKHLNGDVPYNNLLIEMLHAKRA
Chain of Steroidogenic factor 1 (Homo sapiens) (Q13285 whole entry, looked up, the tested form may be a part): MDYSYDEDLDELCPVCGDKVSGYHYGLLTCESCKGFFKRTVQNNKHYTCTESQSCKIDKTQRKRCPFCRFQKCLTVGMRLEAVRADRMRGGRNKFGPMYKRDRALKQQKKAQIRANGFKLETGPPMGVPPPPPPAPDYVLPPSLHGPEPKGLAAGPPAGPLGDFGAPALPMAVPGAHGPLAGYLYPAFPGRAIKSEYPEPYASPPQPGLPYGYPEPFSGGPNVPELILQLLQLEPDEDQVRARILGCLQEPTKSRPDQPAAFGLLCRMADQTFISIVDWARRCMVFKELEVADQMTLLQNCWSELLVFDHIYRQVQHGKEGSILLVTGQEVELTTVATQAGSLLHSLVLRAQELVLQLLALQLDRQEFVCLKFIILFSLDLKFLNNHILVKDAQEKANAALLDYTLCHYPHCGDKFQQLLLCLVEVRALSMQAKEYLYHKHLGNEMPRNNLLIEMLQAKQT

Row | Compound | inhibition [1] | inhibition [2] | inhibition [3] | inhibition [4]
1 | CC1=C(n2nnc([N+](=O)[O-])n2)C(c2cccnc2)C(C#N)=C(N)O1 (stereo unspecified) | 6.01% | 17.6% | 21.5% | -0.44%
2 | O=C1C=C(N2CCCCCC2)C2(CCCCC2)O1 | 4.6% | 58.5% (active) | 55% (active) | -9.31%
3 | Nn1c(SCC(=O)Nc2c(F)cc(F)cc2Br)nnc1C1CCCCC1 | 6.71% | 38.9% | 27.5% | -6%
4 | O=C(c1ccc([N+](=O)[O-])o1)N1CCN(c2nc3c(F)cc(F)cc3s2)CC1 | -14.9% | 60.2% (active) | 60.4% (active) | -0.11%
5 | Cc1cc(C)c2c(=O)[nH]c(SCC(=O)Nc3ccc(Br)cc3)nc2n1 | 9.16% | 47.8% (active) | 30.6% | -6.94%
6 | c1csc(CCNc2ncnc3sc4c(c23)CCC4)c1 | 10.5% | 63.7% (active) | 60.7% (active) | 48.9% (active)
7 | CCCc1cc(=O)oc2c(C)c(OCC(=O)NCCCn3ccnc3)ccc12 | -1.87% | 47.8% (active) | 35.9% | -19.5%
8 | CCOc1ccc(CCNC(=O)COC(=O)c2cc(S(=O)(=O)N3CCOCC3)ccc2F)cc1OCC | 5.25% | 53.2% (active) | 57.1% (active) | -4.44%
9 | COc1ccc(S(=O)(=O)N2CCCCC2)cc1NC(=O)c1ccc([N+](=O)[O-])o1 | 25.8% | 74.9% (active) | 68.1% (active) | 18.6%
10 | COc1ccc(/C=N/NC(=O)c2cc(-c3ccc(C)cc3C)nc3ccccc23)cc1COC(C)=O | 1.71% | 52.8% (active) | 50.6% (active) | -17.4%
11 | CCN1C(=O)c2cccc3c(N)ccc1c23 | 33.4% (active) | 58.6% (active) | 46% (active) | -37.8%
12 | COc1ccc(OCCNC(=O)C2(C)CCN2Cc2ccc(SC)cc2)cc1 (stereo unspecified) | 1.32% | 46% (active) | 45.9% (active) | 2.76%
13 | COC(=O)Cc1sc(-c2ccccn2)nc1-c1ccccc1 | 11.6% | 61.7% (active) | 58.9% (active) | -7.62%
14 | O=C(C[C@H]1CC[C@@H]2[C@H](COC[C@H](O)CN2Cc2cccc(C(F)(F)F)c2)O1)NCCc1ccccc1 | 2.1% | 8.97% | 15.7% | 1.55%
15 | O=C(CCl)Nc1cccc(Oc2cnccn2)c1 | 37.1% (active) | 69% (active) | 64.9% (active) | -26.5%
16 | CC1(C(=O)NCc2ccc3c(c2)OCO3)CCN1C(=O)Cc1ccc(Cl)cc1Cl (stereo unspecified) | 7.73% | 56.5% (active) | 47% (active) | -2.52%
17 | OCCCNc1c2ccccc2nc2ccccc12 | 13.1% | 107% (active) | 56.7% (active) | 96.4% (active)
18 | O=C(Nc1ccc(F)cc1)c1oc2ccccc2c1NC(=O)C1CC1 | 24.4% | 50.9% (active) | 62.2% (active) | 3.97%
19 | O=C(Nc1cc(C(F)(F)F)cc(C(F)(F)F)c1)O[C@@H]1c2ccccc2[C@@H]2Cc3csc[n+]3[C@H]12 | 15.6% | 60% (active) | 58.4% (active) | 4.96%
20 | COc1cc(N)c2ncccc2c1Br | 16.6% | 17.8% | 26.6% | -4.59%
21 | Cc1cc(C)c(C(N)=O)c(Nc2cccc3ccccc23)n1 | 1.09% | 2% | 22.7% | -17.9%
22 | Cc1ccc(NC(=O)COC(=O)C(NS(=O)(=O)c2ccc(Cl)cc2)C(C)O)c(Br)c1 (stereo unspecified) | 3.18% | 55.3% (active) | 57.6% (active) | -12.9%
23 | Cc1ccc(C)c(NC(=O)CSc2nnc(-c3ccccc3)n2N)c1 | -26.9% | 53% (active) | 44.7% (active) | -20.5%
24 | COc1cc2c(OC(C)=O)c3c(c(-c4ccc5c(c4)OCO5)c2cc1OC)C(=O)OC3 | 55.8% (active) | 35.4% | 36.2% | 34.7% (active)
